# According to article PMC7862700, “An all-to-all approach to the identification of sequence-specific readers for epigenetic DNA modifications on cytosine”:
# Experiments:
# Experiment in all cases: DAPPL (digital affinity profiling via proximity ligation, sequencing); 10 mM Tris-HCl pH 7.5, 50 mM NaCl, 1 mM DTT, 4% glycerol, room temperature, 30 min; GST-TFs on glutathione beads, 16-mer random dsDNA library, 0.1% formaldehyde crosslink after washing; high values mean tight binding
# FEV = biological target: T1, FEV (Homo sapiens, UniProt Q99581 1-238); conditions: protein: recombinant; tags: N-terminal GST; dsDNA, one strand shown
# T1 sequence: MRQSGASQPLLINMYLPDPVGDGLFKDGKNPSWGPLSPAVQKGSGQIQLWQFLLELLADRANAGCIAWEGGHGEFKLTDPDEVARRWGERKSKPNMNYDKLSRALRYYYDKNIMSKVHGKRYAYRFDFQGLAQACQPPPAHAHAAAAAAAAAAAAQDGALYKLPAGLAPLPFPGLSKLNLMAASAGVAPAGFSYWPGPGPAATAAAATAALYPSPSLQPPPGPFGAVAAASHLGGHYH
# Summary of the method: (§1)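 A tag-only sample was pooled with DNA-barcoded human transcription factors that had been expressed in yeast as GST fusions and captured on glutathione beads. The pools were incubated for 30 min at room temperature with 200 nmole of a random double-stranded 16-mer DNA library in Tris/NaCl/DTT/glycerol buffer, then washed, crosslinked with 0.1% formaldehyde, proximity-ligated (BsaI/T4 ligase, 1 h, 37 °C), PCR-amplified and sequenced on an Illumina NextSeq500. Binding signal is each hexamer's read frequency for a factor divided by its frequency for the tag-only sample.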
# ETV5 = ETV5 (Homo sapiens, UniProt P41161 1-510); conditions: protein: recombinant; tags: N-terminal GST; dsDNA, one strand shown
# ETV5, sequence (P41161 whole entry): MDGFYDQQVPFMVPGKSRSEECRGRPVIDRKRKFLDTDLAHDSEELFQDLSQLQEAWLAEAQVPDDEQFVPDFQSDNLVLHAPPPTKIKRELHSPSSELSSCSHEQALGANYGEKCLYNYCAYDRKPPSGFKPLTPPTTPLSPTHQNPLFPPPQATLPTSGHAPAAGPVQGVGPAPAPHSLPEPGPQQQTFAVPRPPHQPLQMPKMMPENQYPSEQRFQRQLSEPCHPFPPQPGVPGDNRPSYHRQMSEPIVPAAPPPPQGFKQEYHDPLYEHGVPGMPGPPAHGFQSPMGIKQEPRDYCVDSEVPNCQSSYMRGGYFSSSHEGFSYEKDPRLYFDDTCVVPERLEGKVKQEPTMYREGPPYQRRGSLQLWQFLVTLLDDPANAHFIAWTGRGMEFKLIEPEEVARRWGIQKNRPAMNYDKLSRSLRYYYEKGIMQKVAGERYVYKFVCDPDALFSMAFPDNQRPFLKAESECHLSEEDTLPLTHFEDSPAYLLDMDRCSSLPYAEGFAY
# Summary of the method: as §1
# HSF1 = HSF1 (Homo sapiens, UniProt Q00613 1-529); conditions: protein: recombinant; tags: N-terminal GST; chain copies: 3; dsDNA, one strand shown
# HSF1, sequence (Q00613 whole entry): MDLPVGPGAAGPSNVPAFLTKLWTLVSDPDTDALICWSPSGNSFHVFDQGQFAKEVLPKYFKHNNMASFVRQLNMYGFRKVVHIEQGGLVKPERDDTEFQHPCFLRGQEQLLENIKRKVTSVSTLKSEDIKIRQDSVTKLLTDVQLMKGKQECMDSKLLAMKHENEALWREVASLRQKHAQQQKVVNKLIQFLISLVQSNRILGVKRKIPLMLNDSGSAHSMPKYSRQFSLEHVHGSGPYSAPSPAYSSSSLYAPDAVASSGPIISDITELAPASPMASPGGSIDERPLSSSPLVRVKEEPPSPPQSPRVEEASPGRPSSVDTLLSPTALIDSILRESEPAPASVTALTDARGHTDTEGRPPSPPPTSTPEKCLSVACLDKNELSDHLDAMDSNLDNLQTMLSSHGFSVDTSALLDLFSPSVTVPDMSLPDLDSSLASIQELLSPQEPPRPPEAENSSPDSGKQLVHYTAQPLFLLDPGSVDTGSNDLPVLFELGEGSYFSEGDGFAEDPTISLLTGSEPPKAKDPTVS
# Summary of the method: as §1
# SPIC = biological target: T2, SPIC (Homo sapiens, UniProt Q8N5J4 1-248); conditions: protein: recombinant; tags: N-terminal GST; dsDNA, one strand shown
# T2 sequence: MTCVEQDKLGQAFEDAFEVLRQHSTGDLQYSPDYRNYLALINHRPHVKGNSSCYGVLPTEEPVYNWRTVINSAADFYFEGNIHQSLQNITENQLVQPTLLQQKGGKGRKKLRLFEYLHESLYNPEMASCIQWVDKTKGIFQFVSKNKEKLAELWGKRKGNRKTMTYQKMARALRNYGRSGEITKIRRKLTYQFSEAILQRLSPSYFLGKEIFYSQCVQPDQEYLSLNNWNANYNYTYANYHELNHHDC
# Summary of the method: as §1
# ELF4 = ELF4 (Homo sapiens, UniProt Q99607 1-663); conditions: protein: recombinant; tags: N-terminal GST; dsDNA, one strand shown
# ELF4, sequence (Q99607 whole entry): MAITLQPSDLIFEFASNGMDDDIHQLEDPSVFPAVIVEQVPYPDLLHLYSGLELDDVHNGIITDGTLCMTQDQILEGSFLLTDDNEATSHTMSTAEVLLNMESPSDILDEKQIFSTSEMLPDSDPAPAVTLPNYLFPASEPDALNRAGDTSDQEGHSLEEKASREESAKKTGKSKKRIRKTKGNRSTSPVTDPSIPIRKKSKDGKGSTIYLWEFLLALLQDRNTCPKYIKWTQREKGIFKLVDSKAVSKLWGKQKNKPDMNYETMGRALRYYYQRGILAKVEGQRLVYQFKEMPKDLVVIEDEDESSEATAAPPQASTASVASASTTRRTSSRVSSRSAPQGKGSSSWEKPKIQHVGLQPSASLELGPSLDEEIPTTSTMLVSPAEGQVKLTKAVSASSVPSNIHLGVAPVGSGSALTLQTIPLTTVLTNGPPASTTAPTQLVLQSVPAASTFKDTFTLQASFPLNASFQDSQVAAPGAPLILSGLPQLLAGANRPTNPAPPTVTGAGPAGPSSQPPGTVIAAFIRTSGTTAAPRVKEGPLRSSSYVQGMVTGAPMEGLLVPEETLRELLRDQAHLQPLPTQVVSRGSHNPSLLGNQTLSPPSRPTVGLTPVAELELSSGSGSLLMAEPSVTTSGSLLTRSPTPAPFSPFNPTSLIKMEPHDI
# Summary of the method: as §1
# ELK4 = biological target: T3, ELK4 (Homo sapiens, UniProt P28324-2 1-405); conditions: protein: recombinant; tags: N-terminal GST; dsDNA, one strand shown
# T3 sequence: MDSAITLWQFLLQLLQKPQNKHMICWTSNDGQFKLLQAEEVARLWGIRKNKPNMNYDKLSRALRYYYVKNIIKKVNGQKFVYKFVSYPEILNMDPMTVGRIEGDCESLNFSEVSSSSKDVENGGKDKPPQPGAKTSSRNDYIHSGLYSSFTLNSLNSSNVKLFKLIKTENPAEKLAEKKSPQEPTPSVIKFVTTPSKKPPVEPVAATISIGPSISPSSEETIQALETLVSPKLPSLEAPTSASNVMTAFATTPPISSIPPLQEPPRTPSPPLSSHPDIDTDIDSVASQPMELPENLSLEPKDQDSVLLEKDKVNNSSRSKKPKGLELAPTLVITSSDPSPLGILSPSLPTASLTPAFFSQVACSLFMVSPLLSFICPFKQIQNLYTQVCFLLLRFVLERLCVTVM
# Summary of the method: as §1
# ETV2 = biological target: T4, ETV2 (Homo sapiens, UniProt O00321 1-342); conditions: protein: recombinant; tags: N-terminal GST; dsDNA, one strand shown
# T4 sequence: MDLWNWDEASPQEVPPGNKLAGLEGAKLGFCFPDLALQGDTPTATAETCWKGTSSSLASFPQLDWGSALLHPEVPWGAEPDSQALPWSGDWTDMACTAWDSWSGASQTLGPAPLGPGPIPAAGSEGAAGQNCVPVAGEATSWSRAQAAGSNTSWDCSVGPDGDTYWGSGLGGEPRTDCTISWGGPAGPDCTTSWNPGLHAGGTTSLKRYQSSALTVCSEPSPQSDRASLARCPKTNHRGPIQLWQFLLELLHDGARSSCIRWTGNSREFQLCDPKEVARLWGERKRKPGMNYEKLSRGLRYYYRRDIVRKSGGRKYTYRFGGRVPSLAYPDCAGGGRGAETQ
# Summary of the method: as §1
# ELF3 = biological target: T5, ELF3 (Homo sapiens, UniProt P78545 1-371); conditions: protein: recombinant; tags: N-terminal GST; dsDNA, one strand shown
# T5 sequence: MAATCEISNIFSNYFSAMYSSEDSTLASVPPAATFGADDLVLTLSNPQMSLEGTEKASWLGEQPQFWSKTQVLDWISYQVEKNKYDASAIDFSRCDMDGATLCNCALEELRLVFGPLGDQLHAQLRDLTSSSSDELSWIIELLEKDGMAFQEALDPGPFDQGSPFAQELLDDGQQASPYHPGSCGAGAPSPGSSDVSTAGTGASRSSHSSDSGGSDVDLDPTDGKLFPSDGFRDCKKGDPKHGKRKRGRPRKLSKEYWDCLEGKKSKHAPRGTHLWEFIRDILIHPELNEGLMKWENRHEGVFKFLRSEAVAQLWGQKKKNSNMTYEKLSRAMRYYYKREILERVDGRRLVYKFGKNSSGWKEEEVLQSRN
# Summary of the method: as §1
# CRX = CRX (Homo sapiens, UniProt O43186 1-299); conditions: protein: recombinant; tags: N-terminal GST; dsDNA, one strand shown
# CRX, sequence (O43186 whole entry): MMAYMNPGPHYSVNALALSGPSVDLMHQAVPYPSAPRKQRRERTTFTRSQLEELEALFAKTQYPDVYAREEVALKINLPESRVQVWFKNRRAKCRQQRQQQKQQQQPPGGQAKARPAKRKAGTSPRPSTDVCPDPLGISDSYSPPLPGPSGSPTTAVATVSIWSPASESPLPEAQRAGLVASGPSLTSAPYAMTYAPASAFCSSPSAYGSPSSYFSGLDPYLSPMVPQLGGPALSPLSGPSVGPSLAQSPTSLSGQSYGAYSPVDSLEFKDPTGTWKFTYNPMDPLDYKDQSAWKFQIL
# Summary of the method: as §1
# ETV1 = ETV1 (Homo sapiens, UniProt P50549 1-477); conditions: protein: recombinant; tags: N-terminal GST; dsDNA, one strand shown
# ETV1, sequence (P50549 whole entry): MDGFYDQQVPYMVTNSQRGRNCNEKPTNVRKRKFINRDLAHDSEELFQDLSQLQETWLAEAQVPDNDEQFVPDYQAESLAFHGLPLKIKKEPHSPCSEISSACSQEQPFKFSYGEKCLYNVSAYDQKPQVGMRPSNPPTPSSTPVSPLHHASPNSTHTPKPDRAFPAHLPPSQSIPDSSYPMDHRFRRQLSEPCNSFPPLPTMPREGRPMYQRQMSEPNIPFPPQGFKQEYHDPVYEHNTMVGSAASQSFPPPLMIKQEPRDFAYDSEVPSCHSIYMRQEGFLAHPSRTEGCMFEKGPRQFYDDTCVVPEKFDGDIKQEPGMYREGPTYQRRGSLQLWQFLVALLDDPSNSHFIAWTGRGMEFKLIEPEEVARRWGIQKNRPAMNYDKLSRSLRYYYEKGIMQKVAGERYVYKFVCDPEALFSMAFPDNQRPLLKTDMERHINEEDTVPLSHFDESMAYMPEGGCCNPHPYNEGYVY
# Summary of the method: as §1
# ERF = biological target: T6, ERF (Homo sapiens, UniProt P50548 1-548); conditions: protein: recombinant; tags: N-terminal GST; dsDNA, one strand shown
# T6 sequence: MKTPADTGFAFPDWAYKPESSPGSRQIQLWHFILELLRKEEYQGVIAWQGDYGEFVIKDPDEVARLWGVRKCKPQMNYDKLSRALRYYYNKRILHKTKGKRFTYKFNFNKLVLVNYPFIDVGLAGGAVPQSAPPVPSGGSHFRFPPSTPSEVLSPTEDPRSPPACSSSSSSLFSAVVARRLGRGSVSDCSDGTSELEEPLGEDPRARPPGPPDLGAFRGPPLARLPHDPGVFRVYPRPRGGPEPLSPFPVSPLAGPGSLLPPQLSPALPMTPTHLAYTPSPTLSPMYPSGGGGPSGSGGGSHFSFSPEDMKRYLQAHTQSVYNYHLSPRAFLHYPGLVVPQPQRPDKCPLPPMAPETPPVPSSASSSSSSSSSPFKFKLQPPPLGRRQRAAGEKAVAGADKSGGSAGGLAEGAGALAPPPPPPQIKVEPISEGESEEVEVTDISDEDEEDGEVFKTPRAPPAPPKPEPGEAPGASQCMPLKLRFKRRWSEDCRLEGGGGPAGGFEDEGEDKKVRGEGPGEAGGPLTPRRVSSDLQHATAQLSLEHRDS
# Summary of the method: as §1
# ETV3L = biological target: T7, ETV3L (Homo sapiens, UniProt Q6ZN32 1-361); conditions: protein: recombinant; tags: N-terminal GST; dsDNA, one strand shown
# T7 sequence: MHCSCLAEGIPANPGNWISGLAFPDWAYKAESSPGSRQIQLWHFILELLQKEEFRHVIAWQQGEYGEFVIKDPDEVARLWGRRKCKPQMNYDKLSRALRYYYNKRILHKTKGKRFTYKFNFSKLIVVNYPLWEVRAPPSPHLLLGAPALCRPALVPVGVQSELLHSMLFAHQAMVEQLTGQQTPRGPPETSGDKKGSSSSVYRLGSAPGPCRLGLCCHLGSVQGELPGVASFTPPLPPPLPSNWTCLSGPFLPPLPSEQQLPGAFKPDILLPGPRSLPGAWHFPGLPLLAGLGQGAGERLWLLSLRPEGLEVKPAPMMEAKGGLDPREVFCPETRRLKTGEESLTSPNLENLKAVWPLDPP
# Summary of the method: as §1
# ETS2 = biological target: T8, ETS2 (Homo sapiens, UniProt P15036 1-469); conditions: protein: recombinant; tags: N-terminal GST; dsDNA, one strand shown
# T8 sequence: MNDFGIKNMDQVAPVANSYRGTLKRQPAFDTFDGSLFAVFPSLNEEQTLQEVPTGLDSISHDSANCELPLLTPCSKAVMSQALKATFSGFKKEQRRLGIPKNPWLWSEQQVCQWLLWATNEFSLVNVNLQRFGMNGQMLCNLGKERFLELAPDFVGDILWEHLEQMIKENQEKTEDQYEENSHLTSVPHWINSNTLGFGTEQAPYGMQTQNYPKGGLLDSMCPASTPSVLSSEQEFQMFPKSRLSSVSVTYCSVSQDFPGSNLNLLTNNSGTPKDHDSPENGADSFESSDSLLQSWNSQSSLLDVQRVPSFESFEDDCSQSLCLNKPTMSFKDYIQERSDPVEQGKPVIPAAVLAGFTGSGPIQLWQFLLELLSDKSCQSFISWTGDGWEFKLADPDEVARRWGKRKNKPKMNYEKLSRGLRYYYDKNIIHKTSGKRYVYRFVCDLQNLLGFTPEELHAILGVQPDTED
# Summary of the method: as §1
# SPDEF = biological target: T9, SPDEF (Homo sapiens, UniProt O95238 1-335); conditions: protein: recombinant; tags: N-terminal GST; dsDNA, one strand shown
# T9 sequence: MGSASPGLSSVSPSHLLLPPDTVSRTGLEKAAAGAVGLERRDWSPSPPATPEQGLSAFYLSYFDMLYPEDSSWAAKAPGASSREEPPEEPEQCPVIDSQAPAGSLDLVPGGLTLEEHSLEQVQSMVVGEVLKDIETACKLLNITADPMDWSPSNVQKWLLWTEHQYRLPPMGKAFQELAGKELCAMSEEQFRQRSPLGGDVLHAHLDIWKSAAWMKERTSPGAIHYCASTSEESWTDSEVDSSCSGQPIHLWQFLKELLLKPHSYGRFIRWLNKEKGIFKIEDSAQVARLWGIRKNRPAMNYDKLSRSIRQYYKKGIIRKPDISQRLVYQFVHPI
# Summary of the method: as §1
# ETV7 = biological target: T10, ETV7 (Homo sapiens, UniProt Q9Y603 1-341); conditions: protein: recombinant; tags: N-terminal GST; dsDNA, one strand shown
# T10 sequence: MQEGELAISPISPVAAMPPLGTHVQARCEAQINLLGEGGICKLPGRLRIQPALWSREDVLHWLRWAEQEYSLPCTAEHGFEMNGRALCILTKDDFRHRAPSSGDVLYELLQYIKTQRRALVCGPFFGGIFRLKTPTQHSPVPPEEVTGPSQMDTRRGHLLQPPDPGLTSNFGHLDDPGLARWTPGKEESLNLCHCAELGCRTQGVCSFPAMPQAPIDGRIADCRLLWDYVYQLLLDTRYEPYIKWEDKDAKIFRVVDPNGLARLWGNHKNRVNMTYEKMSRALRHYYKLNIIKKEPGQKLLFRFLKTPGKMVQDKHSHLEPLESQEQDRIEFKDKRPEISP
# Summary of the method: as §1
# ELF5 = biological target: T11, ELF5 (Homo sapiens, UniProt Q9UKW6-2 1-255); conditions: protein: recombinant; tags: N-terminal GST; dsDNA, one strand shown
# T11 sequence: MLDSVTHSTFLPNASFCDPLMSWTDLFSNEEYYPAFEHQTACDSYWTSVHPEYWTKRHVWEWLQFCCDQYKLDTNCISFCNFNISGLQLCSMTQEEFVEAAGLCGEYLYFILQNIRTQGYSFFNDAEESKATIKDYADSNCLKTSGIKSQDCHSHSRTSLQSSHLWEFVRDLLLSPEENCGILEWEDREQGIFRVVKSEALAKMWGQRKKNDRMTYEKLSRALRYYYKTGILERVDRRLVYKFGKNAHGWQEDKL
# Summary of the method: as §1
# ETV3 = biological target: T12, ETV3 (Homo sapiens, UniProt P41162-2 1-143); conditions: protein: recombinant; tags: N-terminal GST; dsDNA, one strand shown
# T12 sequence: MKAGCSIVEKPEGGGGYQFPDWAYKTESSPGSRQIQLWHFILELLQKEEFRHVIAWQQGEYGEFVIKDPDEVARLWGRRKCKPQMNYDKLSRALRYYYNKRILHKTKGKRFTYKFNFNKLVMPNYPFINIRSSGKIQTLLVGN
# Summary of the method: as §1
# ETV6 = ETV6 (Homo sapiens, UniProt P41212 1-452); conditions: protein: recombinant; tags: N-terminal GST; dsDNA, one strand shown
# ETV6, sequence (P41212 whole entry): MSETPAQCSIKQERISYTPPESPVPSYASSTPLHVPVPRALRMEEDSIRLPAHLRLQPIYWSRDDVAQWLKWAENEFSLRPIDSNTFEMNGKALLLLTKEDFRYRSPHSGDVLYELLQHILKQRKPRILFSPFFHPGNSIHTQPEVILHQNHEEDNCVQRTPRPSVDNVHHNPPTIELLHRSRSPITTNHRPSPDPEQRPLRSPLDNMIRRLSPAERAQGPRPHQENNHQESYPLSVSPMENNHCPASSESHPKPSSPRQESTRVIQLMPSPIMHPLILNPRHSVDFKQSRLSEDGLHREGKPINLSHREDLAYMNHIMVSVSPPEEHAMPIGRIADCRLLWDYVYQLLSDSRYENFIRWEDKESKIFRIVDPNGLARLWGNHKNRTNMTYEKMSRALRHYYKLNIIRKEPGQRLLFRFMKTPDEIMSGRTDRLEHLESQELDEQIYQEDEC
# Summary of the method: as §1
sequence,measurement,setting,value
TGACCT,binding signal,FEV,"1.69 fold enrichment (6-mer frequency, TF over GST control)"
same,binding signal,ETV5,"1.68 fold enrichment (6-mer frequency, TF over GST control)"
same,binding signal,HSF1,"1.5 fold enrichment (6-mer frequency, TF over GST control)"
same,binding signal,SPIC,"1.79 fold enrichment (6-mer frequency, TF over GST control)"
same,binding signal,ELF4,"1.82 fold enrichment (6-mer frequency, TF over GST control)"
same,binding signal,ELK4,"1.74 fold enrichment (6-mer frequency, TF over GST control)"
same,binding signal,ETV2,"1.65 fold enrichment (6-mer frequency, TF over GST control)"
same,binding signal,ELF3,"1.68 fold enrichment (6-mer frequency, TF over GST control)"
same,binding signal,CRX,"1.36 fold enrichment (6-mer frequency, TF over GST control)"
same,binding signal,ETV1,"1.88 fold enrichment (6-mer frequency, TF over GST control)"
same,binding signal,ERF,"1.66 fold enrichment (6-mer frequency, TF over GST control)"
same,binding signal,ETV3L,"1.83 fold enrichment (6-mer frequency, TF over GST control)"
same,binding signal,ETS2,"1.72 fold enrichment (6-mer frequency, TF over GST control)"
same,binding signal,SPDEF,"1.74 fold enrichment (6-mer frequency, TF over GST control)"
same,binding signal,ETV7,"1.75 fold enrichment (6-mer frequency, TF over GST control)"
same,binding signal,ELF5,"1.73 fold enrichment (6-mer frequency, TF over GST control)"
same,binding signal,ETV3,"1.59 fold enrichment (6-mer frequency, TF over GST control)"
same,binding signal,ETV6,"1.66 fold enrichment (6-mer frequency, TF over GST control)"
